The record followed here is PubChem BioAssay (NCATS).

Records with an inconclusive call do not appear. A call without a number means that no potency is given here. The source made the active and inactive calls. Calls follow the shape of the dose curve; as a rule, active = well fitted cell-killing curve with a large enough effect; inconclusive = small, poorly fitted or top-dose-only effect, or effect the other way; inactive = flat fitted curve, though single readings scatter.
Potency is read from the fitted curve at half-maximal effect.

The test system of this assay is CAOV3. Nature of the assay: Primary qHTS to identify gynecologic anti-cancer compounds using libraries of approved drugs and bioactive compounds (AID 1345084). Also: nearly all actives have a fitted effect of over 55% in size. The settings on record: Gynecologic cancer cell panel viability, ATPlite luminescence, 48 h; series mostly up to 57.5 µM. The source says:
National Center for Advancing Translational Sciences [NCATS] Assay Overview: Chemotherapeutic drug responses vary from cancer to cancer and from patient to patient. These variations could be caused by a number of factors including patient genomic background, tumor mutations, tumor heterogeneity, and aspects of drug treatment. Chemotherapeutic drug resistance is also a common issue and can lead to ineffective treatment and patient death. Here we have profiled the cell killing effects of thousands of compounds to characterize the responses in three gynecological cancers, identify cancer-selective compounds, and understand the diversity of responses to these compounds from pan-cancer suppressors to single cell line selective compounds. In this assay, we screened a 7,914 compound drug library that included approved drug and bioactive compounds in six ovarian, three cervical, and […] placental cancer cell lines using the ATPlite assay for cell viability. […] The cervical cancer cell lines included HeLa, Ca Ski, and C-33 A. The placental cancer cell lines included JEG-3. HEK 293T cells were used as the control cell line to determine the selectivity index. ATPlite is a luminescence based assay reliant on the conversion of a luciferase substrate to light in the presence of ATP. As a cytotoxic compound will suppress growth and decrease the number of cells, the concentration of ATP will decrease, and less light signal will be detected in the well.
Assay Protocol Summary: 1,000 cells in 4 uL of media were dispensed into white, solid bottom 1536-well plates using a Multidrop Combi (Thermo Scientific). The Assay plates were incubated for 16 hours at 37 C with 5% CO2 in assay plates, followed by the addition of 23 nL of DMSO or drug dissolved in DMSO. Each compound was assayed in five concentrations (0.092, 0.46, 2.3, 11.5, and 57.5 uM), using the automated Wako 1536 Pin Tool workstation and incubated at 37 C with 5% CO2 48 hours. 4 uL of ATPlite, the ATP monitoring reagent, was then added to the each well of the assay plates using the Multidrop Combi reagent dispenser followed by incubation for 15 minutes at room temperature. The resulting luminescence was measured using the ViewLux plate reader.
Regarding `COc1ccc(NS(=O)(=O)c2sc3ccc(Cl)cc3c2C)cc1N1CCNCC1`, the Potency entry is “inactive”.

For `CCOc1cc(CNC2CCCC2)cc(Cl)c1OCc1ccc(Cl)cc1`, the Potency was 22.4 µM (active).

Regarding `C=C(C)C(=O)OC1[C@@H]2C(=C)C(=O)O[C@@H]2C[C@@H](C)[C@@H]2C=CC(=O)[C@@]12C` (stereo not given in full), the Potency result was “inactive”.

As for `CC(C)[C@@H](C)/C=C/[C@@H](C)[C@H]1CC[C@H]2C3=CC=C4C[C@@H](O)CC[C@]4(C)C3=CC[C@]12C`, the Potency entry is “inactive”.

In the case of `Cn1cc(-c2cnc3ccc4ccc(CS(=O)(=O)NCc5ccccn5)cc4c(=O)c3c2)cn1`, the Potency entry is “inactive”.

`O=C(NNc1ccccc1)c1ccncc1`: the Potency result was “inactive”.

`CCCCC(=O)N(Cc1ccc(-c2ccccc2-c2nn[nH]n2)cc1)C(C(=O)O)C(C)C` (stereo not given): the Potency entry is “inactive”.

For `CC1(C)SC2C(NC(=O)[C@H](C(=O)O)c3ccsc3)C(=O)N2C1C(=O)O` (stereo not given in full), the Potency entry is “inactive”.

`CC1=CC(=O)[C@@]2(C(C)C)C[C@@H]12`: the Potency entry was “inactive”.

For `CNc1ccc([N+](=O)[O-])cc1-n1cnc(-c2ccc(C(F)(F)F)cc2)c1`, the Potency entry is “inactive”.

For the compound `CN(CCCNC(=O)c1ccc2nc3c(c(Cl)c2c1)CCCC3)Cc1ccccc1`, the Potency result was “inactive”.

Regarding `c1ccc(-c2cnc(Nc3ccc(OCCN4CCCC4)cc3)s2)cc1`, the Potency result is “inactive”.

With `COc1ccc2c(c1)C[C@H](C(=O)Nc1ccc(-c3cn[nH]c3)cc1OCCN(C)C)CO2`, the Potency entry was “inactive”.

For `C[C@@H]1CCNC(=O)c2cc3ccc(C(=O)Nc4nc5ccccc5n4CCCN(C)C)cc3n21`, the Potency is 25.1 µM (active).

In the case of `O=[N+]([O-])c1ccc(-[n+]2nc(-c3ccccc3)nn2-c2ccc(I)cc2)cc1`, the Potency is 11.2 µM (active).

In the case of `CC(=O)C1=C(O)C2c3c[nH]c4cccc(c34)CC2C(C)(C)N(C)C1=O` (stereo not given), the Potency entry was “inactive”.

Regarding `CC1CCC(n2c3cnccc3c3cnc(Nc4ccc5c(n4)CCN(C(=O)CO)C5)nc32)CC1` (stereo not given), the Potency entry is “inactive”.

For the compound `Fc1ccccc1CNCc1ccc(-c2ccnc3[nH]ccc23)cc1`, the Potency entry was “inactive”.

`CC1CCN(C(c2ccc(F)cc2)c2ccc(C(C)C(=O)O)cc2-c2ccc(C(F)(F)F)cc2)CC1` (stereo not given): the Potency result is “inactive”.

Turning to `C[C@H](NC(=O)C(C)(C)Oc1ccc(C(F)(F)F)cn1)[C@@H](Cc1ccc(Cl)cc1)c1cccc(C#N)c1`, the Potency result was “inactive”.

For `O=S(=O)(c1cccc2ccccc12)n1ccc2ccc(N3CCN4CCCC4C3)cc21` (stereo not given), the Potency entry is “inactive”.

On to `C=CC(=O)Nc1cc(Nc2nccc(-c3cn(C)c4ccccc34)n2)c(OC)cc1N(C)CCN(C)C`, for which the Potency was 35.5 µM (active).

`C=C(C)C(=O)O[C@H]1[C@H]2C(=C)C(=O)O[C@@H]2C[C@@H](C)/C=C\C(=O)[C@](C)(O)[C@@H]1OC(C)=O`: the Potency was 8.91 µM (active).

`CC(C)N(CCCNC(=O)Nc1ccc(C(C)(C)C)cc1)C[C@H]1O[C@@H](n2cc(Br)c3c(N)ncnc32)[C@H](O)[C@@H]1O`: the Potency entry was “inactive”.

For the compound `C=C1C(=O)O[C@@H]2CC(C)=C([C@@H](C)CCCO)[C@@H](OC(=O)C(C)C)[C@H]12`, the Potency result is “inactive”.

As to `CN(Cc1ccc(C(=O)O)cc1)c1ccc(OCc2c(-c3c(Cl)cccc3Cl)noc2C2CC2)nc1C(F)(F)F`, the Potency entry is “inactive”.

On to `Cc1cc2nc(NCCCO)n(CC(=O)c3cc(C(C)(C)C)c(O)c(C(C)(C)C)c3)c2cc1C`, for which the Potency result was “inactive”.

On to `CC(C)(C)c1ccc(-c2nc3ccccc3[nH]2)cc1`, for which the Potency was 0.891 µM (active).

Turning to `C=C(C)[C@@H]1CC[C@]2(C(=O)O)CC[C@]3(C)C(CCC4[C@@]5(C)C[C@@H](O)[C@H](O)C(C)(C)C5CC[C@]43C)C12` (stereo not given in full), the Potency entry was “inactive”.

With `CCC[C@@H](NC(=O)N1C(=O)C(CC)(CC)[C@@H]1Oc1ccc(C(=O)N2CCN(C)CC2)cc1)c1ccc2c(c1)OCO2`, the Potency result was “inactive”.

For the compound `CC1CCC2C(=CCC(O)C2(C)C)C1(C)Cc1c(O)cc(CO)c(C=O)c1O` (stereo not given), the Potency result is “inactive”.

For `CC(=O)Nc1ccc(C(=O)Nc2ccccc2N)cc1`, the Potency result is “inactive”.

As to `C=C1C(=O)O[C@@H]2C[C@@]3(C)CCC[C@H](C)C3=C[C@H]12`, the Potency result is “inactive”.

As for `CN1CCN(C(=O)c2ccc(Nc3nccc(-c4cccs4)n3)cc2Cl)CC1`, the Potency result is “inactive”.

Consider `CN[C@@H]1[C@@H](O)[C@@H](O[C@@H]2[C@@H](O)[C@H](O[C@H]3O[C@@H]([C@@H](C)NC)CC[C@H]3N)[C@@H](N)C[C@H]2N)OC[C@]1(C)O`, for which the Potency result was “inactive”.

On to `CO[C@@H]1[C@@H](O[C@H]2O[C@@H](C)[C@H](O[C@@H]3C[C@](C)(O)[C@H](O)[C@@H](C)O3)[C@@H](N(C)C)[C@@H]2O)[C@@H](CC=O)C[C@@H](C)[C@@H](O[C@H]2CC[C@H](N(C)C)[C@H](C)O2)/C=C/C=C/C[C@@H](C)OC(=O)C[C@H]1O`, for which the Potency entry was “inactive”.

For `CN(C)CCCNc1nc(CN2CCN(C(c3ccc(Cl)cc3)c3ccc(Cl)cc3)CC2)nc2ccccc12`, the Potency result was “inactive”.

As for `Cc1ccc(C(=O)N2CCN(c3ccc([N+](=O)[O-])cc3)CC2)cc1Cl`, the Potency entry is “inactive”.

Take `C[C@@H](O[C@H]1OCCN(Cc2n[nH]nc2CN(C)C)[C@H]1c1ccc(F)cc1)c1cc(C(F)(F)F)cc(C(F)(F)F)c1`: the Potency result was “inactive”.

As to `O=C(CC1NCCC[C@H]1O)Cn1cnc2cc(Br)c(Cl)cc2c1=O` (stereo not given in full), the Potency result is “inactive”.
